Shiga toxin inh: A qHTS for Small Molecule Inhibitors of Shiga Toxin | Vero cells, Shiga toxin protein synthesis inhibition reporter | inhibition, % at 38.7 µM | actives 9.2% (n = 290,000) | AID 2315, 2010; in the data active means inhibition mostly above about 28%, no sharp cut-off; inactive means mostly below about 43%; further: 0% is about no effect
SARS PLpro yeast: qHTS of Yeast-based Assay for SARS-CoV PLP | S. cerevisiae expressing SARS-CoV PLpro, growth rescue | Potency, µM (highest dose often 32.9 µM), for inactives: at the top dose activity, positive = growth rescue, actives largely listed as activators | actives 0.19% (n = 330,000); further: potency means the concentration at half of the fitted maximal effect; 0% is about no effect; nearly all actives have a fitted effect of over 55% in size
Pf growth 96h: Primary qHTS for delayed death inhibitors of the malarial parasite plastid, 96 hour incubation; P. falciparum luciferase reporter growth, 96 h; Potency, µM (titrated, usually from 28.7 µM), for the others: at the top dose activity change, negative = inhibition, most hits filed as inhibitors; actives 6.9% (n = 320,000); active means well fitted inhibition curve with a large enough effect; inconclusive means small, poorly fitted or top-dose-only effect, or another doubt; inactive means no such curve, though single readings can be large or run the other way; further: potency means the concentration at half of the fitted maximal effect; on the % scale 0 is the no-effect control and ±100 the full control effect
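Parasite growth measured via integrated firefly luciferase reporter in P. falciparum. Infected erythrocytes at 2% hematocrit, 0.05% parasitemia final were treated 96 hours at 37 C under 5% CO2, and luminescence was read.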
Cycloheximide cs: Cycloheximide Counterscreen for Small Molecule Inhibitors of Shiga Toxin; actives 12% (n = 300,000); max response, %; cell reporter, cycloheximide protein synthesis inhibition counterscreen; in the data active means max response mostly above about 13%, no sharp cut-off; inactive means mostly below about 14%; further: read at 38.3 µM for the half of the compounds with a filed dose; 0% is about no effect
NS1 inh: qHTS Assay for Inhibitors of Influenza NS1 Protein Function | Potency, µM (top dose mostly 46.1 µM), without a hit: top-dose activity, positive = more growth | actives 0.4% (n = 270,000) | AID 2326, 2010; further: potency means the concentration at half of the fitted maximal effect; actives are rising curves; nearly all actives have a fitted effect of over 50% in size
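S. cerevisiae expressing influenza A NS1, grown in glucose, washed, then diluted 1:100 into pH 6.0 -URA galactose medium with 23 nl compound. Growth recovery read as OD600; NS1-free strain serves as control.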
Pf growth 48h: Primary qHTS for delayed death inhibitors of the malarial parasite plastid, 48 hour incubation. P. falciparum luciferase growth in erythrocytes, 48 h. Potency, µM (highest dose often 28.7 µM), without a hit: top-dose activity change, negative = inhibition, actives largely listed as inhibitors. actives 5.9% (n = 310,000); active means well fitted inhibition curve with a large enough effect; inconclusive means small, poorly fitted or top-dose-only effect, or another doubt; inactive means no such curve, though single readings can be large or run the other way; further: potency means the concentration at half of the fitted maximal effect; on the % scale 0 is the no-effect control and ±100 the full control effect
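Growth was read as firefly luciferase luminescence after a 48 h, 37 C, 5% CO2 exposure of compounds to reporter-bearing P. falciparum cultures (0.1% parasitemia, 2% hematocrit final) in Albumax-supplemented RPMI 1640.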
Flu NS1 inh: Assay for Inhibitors of Influenza NS1 Protein Function: Hit Validation; activity change, negative = inhibition, % at 32.9 µM; 1,400 tested, under 10 active; shares compounds with NS1 inh; AID 492980, 2010; influenza NS1 function cell assay, 15-point titration; further: 0% is about no effect
Flu PR8 replic: Assay for Inhibitors of Influenza NS1 Protein Function: Influenza virus replication assay in MDCK cells infected with virus A/PR/8/34; shares compounds with NS1 inh; MDCK infected influenza A/PR/8/34, virus titer TCID50; hits give low values; virus titer (log TCID50), log10 TCID50 at 5 µM; actives 30% (n = 95); AID 504647, 2011; call rule not given here
* hit, by the source's call; ? = inconclusive; . = no result given; [ ] = another dose, or the depositor's remark. Only some compounds are listed: those with a hit (about 21% of all), similar ones and a draw of the others. Unless noted, the call rests on the fitted dose curve.

SMILES	Shiga toxin inh	SARS PLpro yeast	Pf growth 96h	Cycloheximide cs	NS1 inh	Pf growth 48h	Flu NS1 inh	others
Nc1ccccc1SCC(O)Cn1ccc2ccccc21 (stereo not drawn)	4	-3%	7%	-1	17%	10%	.
COc1ccc(NC(=S)N(CCc2c(C)[nH]c3ccc(C)cc23)Cc2cccs2)cc1	6	2%	-96%	-3	11µM*	0%	-25
S=c1[nH]c2cc(Cl)c3cccnc3c2o1	5	-4%	51%	1	4µM*	?	18
CCCCNC(=S)NCc1ccc2[nH]c(C)cc2c1	-3	25%	1%	4	1.4µM*	-14%	-6
COc1cccc(NC(=O)c2ccccc2)c1	.	-3%	83%	.	.	97%	.
N#Cc1ccccc1OCC(=O)Nc1ccc2c(c1)OCCO2	.	-3%	93%	.	.	211%	.
Cn1c(O)c(C=NCc2ccco2)c(=O)n(C)c1=O	-12	7%	1%	-2	8.9µM*	.	-13
CNC(=O)c1nn(-c2ccc(C)cc2)ccc1=O	-6	-2%	0%	-2	-2%	8%	.
O=C1C2CC=CCC2C(=O)N1c1ccc(N2CCN(c3ccccn3)CC2)c([N+](=O)[O-])c1 (stereo not drawn)	-8	-3%	?	14	.	11%	.
O=C(CN1C(=O)CSc2ccccc21)N1CCc2ccccc21	-11	-1%	?	0	?	-6%	4
CCC(C)Sc1nnc(Cc2cc(=O)[nH]c(=O)[nH]2)n1-c1ccc(F)cc1 (stereo not drawn)	-2	4%	3%	-1	8.9µM*	.	2
COc1cc(C(c2c(C(=O)O)[nH]c3ccccc23)c2c(C(=O)O)[nH]c3ccccc23)ccc1OCc1ccccc1	.	5%	13µM*	-1	6.3µM*	0%	0
COc1ccc(N2CC(NC(=O)NCCC(C)C)CC2=O)cc1 (stereo not drawn)	-9	0%	0%	-4	-1%	?	.
CCc1nc(SCc2cccnc2)[nH]c(=O)c1C	-6	-1%	6%	-2	-2%	23%	.
Cn1c(=O)cc(OCC(=O)NCCCN2CCN(Cc3ccccc3)CC2)c2ccccc21	12	3%	?	7	11µM*	?	-8
CCn1c(SCC(=O)NCc2ccc3c(c2)OCO3)nnc1-c1c[nH]c2ccccc12	-5	-3%	?	-3	-13%	?	.
COC(=O)c1ccc(N2NC(=O)/C(=C/c3cc(OC)c(O)c(OC)c3)C2=O)cc1	-12	3%	37%	-3	3.5µM*	-14%	0
COc1ccccc1-n1cc(-c2ccc(Br)cc2)[nH]c1=S	31	2%	11%	17*	4.5µM*	?	-10
CN(Cc1ccccc1)C(=O)COC(=O)c1ccccc1NS(=O)(=O)c1cccc(N)c1	2	-2%	-90%	7	22µM*	?	1
CCCCC(=O)Nc1ccc2c(c1)nc1n2CCSC1	65*	-12%	.	27*	8.9µM*	134%	-12
Cc1[nH]c2ccccc2c1NC(=O)CN1CCN(c2cccc(C(F)(F)F)c2)CC1	-11	.	?	7	-131%	?	.
Cc1ccc(S(=O)(=O)N2CCC(C(=O)Nc3ccccc3N3CCCCC3)CC2)cc1	-27	2%	13%	5	5µM*	7.4µM*	4
